Source: PubChem (National Center for Advancing Translational Sciences (NCATS))
Compounds with a hit are over-represented: about 7.2% of the library has one in this group of screens.
Sm TGR block: inhibitors of Schistosoma mansoni thioredoxin glutathione reductase | Q962Y6 | purified TGR, DTNB reduction, TNB absorbance 405 nm | Potency, µM (top dose mostly 114 µM), most hits filed as inhibitors | hit rate 3% among 360,000 | AID 485364; further: nearly all actives have a fitted effect of over 60% in size
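TGR 20 nM + NADPH 100 uM (dispensed conc.), cpd preinc 15 min RT; start with NADPH (500 uM addition) then DTNB (15 mM addition). Kinetic TNB absorbance, 405 nm filter. Four-parameter Hill fit across titration.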
HCV inhibitor: HCV inhibition | Huh7.5.1 HCVcc-Cre infection, luciferase reporter, 44 h | Potency, µM (titrated, usually from 41.8 µM), most hits filed as inhibitors | hit rate 3.4% among 340,000
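Seed cells (1,000/well) for 4 h; treat with compound and infect with HCVcc-Cre, moi about 0.5. Incubate 44 h, then detect luciferase activity.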
FMDV antiviral: blocks foot and mouth disease virus. FMDV antiviral cell-based qHTS. Potency, µM (series often up to 57.9 µM), hits mostly inhibitors. hit rate 1.2% among 410,000; calls by dose curve; tested in HEK293T cells; further: read-out not given here; nearly all actives have a fitted effect of over 45% in size
Marburg entry inh: Marburg virus entry inhibition; Marburg virus pseudotyped entry inhibition, cell reporter; Potency, µM (titrated, usually from 37.8 µM), usual class: inhibitors; hit rate 1.8% among 300,000; AID 540276; calls by dose curve; tested in HEK293 cells
LASV entry inh: inhibitors of Lassa virus binding or cell entry; Potency, µM (highest dose often 37.9 µM), usual class: inhibitors; hit rate 1.2% among 300,000; Lassa virus pseudotype entry inhibition, cell reporter; calls by dose curve; tested in HEK293 cells; further: nearly all actives have a fitted effect of over 50% in size
RE007 growth inh: less growth of the S. pombe RE007 Vpr strain; Potency, µM (highest dose often 92.2 µM), most hits filed as inhibitors; AID 651644; hit rate 0.21% among 360,000; S. pombe RE007 Vpr strain, BacTiter-Glo ATP luminescence, 24 h; active means well fitted falling curve with a large enough effect; inconclusive means small, poorly fitted or top-dose-only effect; inactive means no such curve, though single readings can be large or run the other way; further: nearly all actives have a fitted effect of over 50% in size
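Fission yeast strain RE007, carrying one chromosomally integrated HIV-1 vpr copy, was seeded at OD 0.01 in PMG+AL medium with 23 nL pinned compound. After 24 h at 30 °C and 99% humidity, viability was read by BacTiter-Glo luminescence.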
A number is an active result; . = inactive; ? = inconclusive; / = no result given; [ ] = another dose, or the depositor's remark. Unless noted, the call rests on the fitted dose curve; in most records, active means well fitted curve in the direction sought with a large enough effect; inconclusive means small, poorly fitted or top-dose-only effect, or another doubt; inactive means no such curve, though single readings can be large; an effect the other way counts as inactive or inconclusive.

SMILES	Sm TGR block	HCV inhibitor	FMDV antiviral	Marburg entry inh	LASV entry inh	RE007 growth inh
O=C(CSc1ncnc2c1cnn2-c1ccccc1)NC1CCCC1	.	10µM	.	.	.	.
CCOC(=O)c1c(NC(=O)CSc2c[nH]c3ccccc23)sc2c1CCC2	.	?	.	?	?	.
COC(=O)CN1C(C(=O)c2ccccc2)=C(OC(=O)c2ccccc2)c2ccccc2S1(=O)=O	.	/	.	.	.	/
Cc1nc2ccn(Cc3ccco3)c(=O)c2cc1C(=O)NCc1ccccc1F	.	/	.	/	?	/
CCOC(=O)[C@@]1([C@@H](NC(=O)OC)c2ccco2)CCCC1=O	/	/	/	.	/	/
O=C([O-])c1cc(-c2ccccc2)cc(-c2ccccc2)[n+]1Cc1ccccc1	.	.	/	/	/	/
CCC12C=C(C=Cc3ccccc3)C(CC)(C1)C(c1ccccc1)CC2=O (configuration not stated)	/	/	/	.	/	/
N#Cc1c(-c2ccc(Cl)cc2)c(C#N)c(=O)n(N)c1N	.	.	.	?	.	.
Cn1c(=O)n(C)c2cc(NS(=O)(=O)c3ccc(C(C)(C)C)cc3)c(NCc3ccccc3)cc21	.	/	.	.	.	/
COc1cccc(-c2cc(C(=O)Nc3ccc(N(C)C(C)=O)cc3)c3cc(Br)ccc3n2)c1	/	11µM	?	/	/	.
O=C(Nc1cnn(Cc2ccc(F)cc2)c1)c1cc(-c2cccs2)on1	.	8.91µM	.	.	.	.
CCc1ccc(CNC(=O)c2ccc3nc(SCc4ccc(F)cc4)n(C)c3c2)cc1	.	/	.	?	/	/
O=C(Nc1ccc(CN2CCOCC2)cc1)c1ccc(-c2ccc(Br)cc2)o1	.	8.9µM	?	?	?	.
O=C(COC(=O)c1ccc2ccccc2c1O)NCC(F)(F)F	.	.	.	/	/	.
Cc1cccc2cc(CN(Cc3ccco3)C(=O)c3ccncc3)c(=O)[nH]c12	31.6µM	?	.	?	.	.
O=C(c1cc(-c2ccncc2)nc2ccc(Br)cc12)N1CCN(c2ccccn2)CC1	.	.	?	5.62µM	?	.
CCOc1ccc(NC(=O)c2oc3ccccc3c2NC(=O)C(C)Oc2ccccc2)cc1 (configuration not stated)	.	/	.	?	.	/
O=C(O)c1cc(-c2ccco2)nc2cc3ccccc3cc12	2.24µM	.	.	.	.	.
O=C(NCc1cccc(C(F)(F)F)c1)c1cc(-c2ccccc2)nn1CC1CC(c2cccnc2)=NO1 (configuration not stated)	/	.	.	/	/	.
CCn1cc(CN(C)C(=O)CSc2nc(-c3ccco3)cc(C(F)(F)F)n2)c(C)n1	/	?	20µM	?	.	.
COc1ccc(NC(=O)CSc2nc(-c3ccco3)cc(C(F)(F)F)n2)cc1	.	/	.	?	?	/
CC(=O)Oc1ccc(OC(C)=O)c(SCCCCCN2CCOCC2)c1	50µM	11µM	?	16µM	?	.
Cc1cc(C(=O)COC(=O)c2ccc(N)c([N+](=O)[O-])c2)c(C)n1Cc1ccc2c(c1)OCO2	.	13µM	.	/	/	.
CCc1cccc(NC(=O)Cn2nc(-c3cc(C)ccc3C)ccc2=O)c1	.	/	.	?	.	/
COc1ccccc1CNC(=O)c1ccc(-c2nc(CN3CCc4ccccc43)c(C)o2)cc1	.	/	?	/	.	/
SMILES	Sm TGR block	HCV inhibitor	FMDV antiviral	Marburg entry inh	LASV entry inh	RE007 growth inh
O=C(c1csnn1)N1CCC2(CCN(Cc3ccccc3)CC2)CC1	/	/	.	/	/	/
CN(C)CCCN(C(=O)c1cc2cc([N+](=O)[O-])ccc2s1)c1nc2cc3c(cc2s1)OCCO3	.	?	39.8µM	?	?	.
Clc1cccc(-c2nc(-c3ccccn3)no2)c1	.	.	?	?	1.8µM	?
O=C(/C=C/c1ccccc1)c1ccc(NC2=NCCCS2)cc1	.	.	.	?	.	/
C=CCNC(=S)Nc1ccc(C)c(S(=O)(=O)N2CCCCC2)c1	35µM	.	.	.	.	.
CCn1c(CCNC(=O)c2ccc(Cl)c(Cl)c2)nnc1SCCOc1ccc(OC)cc1	.	.	40µM	.	.	.
CC(=O)Nc1ccc(C(=O)NCC2CCCCC2)cc1	.	.	.	/	/	.
COc1ccccc1NC(=S)N(Cc1ccco1)Cc1cc2ccc(C)c(C)c2[nH]c1=O	.	?	.	11.2µM	?	.
CN1CCN(CC(O)COc2ccc(Cl)cc2)CC1 (configuration not stated)	?	.	.	.	.	.
COc1ccc2[nH]c(=O)c(CN(CC3CCCO3)C(=O)Nc3ccc(F)cc3)cc2c1 (configuration not stated)	.	?	14µM	?	11µM	.
COc1ccc(CN2CCN(CCc3ccccc3)C(CCO)C2)c(O)c1 (configuration not stated)	45µM	.	.	.	.	.
CCn1cc(Br)c(C(=O)N2CCN(c3ccccc3)CC2)n1	.	.	/	.	.	.
Cc1cccc(NC(=O)Cn2nc(-c3ccco3)ccc2=O)c1C	31.6µM	.	.	.	.	.
COc1ccc(C2C=C(C)Nc3ncnn32)cc1 (configuration not stated)	/	.	.	/	/	.
CC1(C(=O)NS(=O)(=O)c2ccccc2C(F)(F)F)CCN1C(=O)CC1CCCC1 (configuration not stated)	/	/	.	/	/	.
C=CCNC(=S)N/N=C/c1ccc(N(CC)Cc2ccccc2)cc1	.	?	?	11.6µM	16.4µM	/
NS(=O)(=O)c1ccc(Nc2cc(-c3ccc(O)c(F)c3)[nH]n2)cc1	/	/	/	/	.	/
O=C(Nc1ccc(C(F)(F)F)cc1)N1CCN(c2ccnc3cc(Cl)ccc23)CC1	.	8.91µM	?	?	?	.
Cc1ccccc1-n1c(=O)n(Cc2ccccc2)c(=O)c2[nH]cnc21	.	.	.	?	13µM	.
O=C1NC(=O)N(c2ccc(Cl)cc2)C(=O)/C1=C/c1ccc2c(c1)CCN2Cc1ccccc1Cl	/	.	.	.	.	.
COc1cc(/C=N/NC(=O)c2ccc(N)cc2)ccc1OC(=O)c1cccc(C)c1	.	?	.	.	.	.
CC(C)Cn1cc(C(=O)N2CCN(c3ccccn3)CC2)c2c3ccccc3n(C)c2c1=O	.	?	.	16µM	6.5µM	.
Cn1cccc1/C=N/N1CCN(c2ccccc2)CC1	45µM	.	.	.	.	.
CCOc1ccc(Sc2cc(C(=O)NCCc3ccc(OC)c(OC)c3)c3ccccc3n2)cc1	.	/	14µM	/	.	/
COC(=O)[C@]1(C)CCC[C@]2(C)c3ccc(C(C)C)cc3C(=O)CC12 (some centres not stated)	/	/	.	/	/	/
CCCc1nc2ccccc2n1CC(O)COc1ccc(C(=O)OC)cc1 (configuration not stated)	.	/	28.2µM	?	.	/
